The values that follow come from PubChem BioAssay (NCI).

Structures are written as SMILES. Where “and” joins values, the source holds several entries; their conditions need not be identical. Equal values may be shown once. This is part of a sample that, as a whole, favours compounds with a hit. Of some 83,000 tested, about 20% had one in any assay.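 Each cell line was grown in a 96-well plate and treated with one concentration of compound for 48 hours. Values below 10 were considered active.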 Calls of active or inactive are those of the source.

The test system of the first experiment is MDA-MB-435 melanoma. The experiment can be described thus: NCI-60 one-dose screen, 48 h (100 = growth as untreated, 0 = no growth, -100 = all killed). As to conditions: 1 µM. The procedure:
Growth inhibition of the MDA-MB-435 human Melanoma tumor cell line is measured as a screen for anti-cancer activity. Cells are grown in 96 well plates and exposed to the test compound for 48 hours. Compounds are tested at a single concentration, which is 10^-5 M for most compounds. The reported endpoint is percent growth (GI% or GIPRCNT), where numbers from 0 - 100% represent growth inhibition, and numbers from -100% - 0 represent cell death. For example, a value of 40 represents 60% growth inhibition. A value of 0 means no net growth occurred over the course of the experiment. A value of -40 indicates 40% of cells at the beginning of the experiment died by the end of the experiment. A value of -100 means all cells are dead at the end of the experiment.
NCI-60 Human Tumor Cell Lines Screen was performed using the standard one-dose NCI protocol, which is described in more detail at https://dtp.cancer.gov/discovery_development/nci-60/default.htm.
Compounds with GIPRCNT values below 10 were considered active. Activity score was based on GIPRCNT using the following formula: […]
Score is 0 for GIPRCNT values of 100 or above, 50 for GIPRCNT values of 0, and 100 for GIPRCNT values of -100.
Turning to `CNC(=O)c1cc(Oc2ccc(CC(=O)Nc3cc(C(C)(C)C)nn3C)cc2)ccn1`, the growth is 78.1% (inactive).

The same experiment, now with this note: 10 µM.
Turning to `CNC(=O)c1cc(Oc2ccc(CC(=O)Nc3cc(C(C)(C)C)nn3C)cc2)ccn1`, the growth is 61.8% (inactive).

The experiment is the same for the next values; noted with them: 10 µM unless noted.
On to `O=C(Nc1ccc([N+](=O)[O-])cc1Cl)c1cc(Cl)ccc1O`, for which the growth was -20% (active) and -17.3% (active).

Consider `Cc1cccc(/C=C\C(=O)c2ccc(Cl)cc2)c1`, for which the growth was 95.6% (inactive) and 84.4% (inactive).

`Cn1c(SSc2ccc(-c3cccnc3)n2C)ccc1-c1cccnc1`: the growth was 92.8% (inactive) and 82% (inactive).

For `ClC/C=C/CSc1ncnc2nc[nH]c12`, the growth is 108% (inactive) and 103% (inactive).

In the case of `Nc1nc(SC/C=C/CCl)c2[nH]cnc2n1`, the growth is 105% (inactive) and 101% (inactive).

Consider `O=C=NC(c1ccccc1)(c1ccccc1)c1ccccc1`, for which the growth was 108% (inactive).

In the case of `Cc1ccc(NCSc2ccc(Cl)cc2)cc1`, the growth is 63.8% (inactive) and 65.7% (inactive).

On to `COC(=O)c1nc(N)nc(C(=O)OC)c1C(=O)c1ccc(OC)cc1`, for which the growth is 104% (inactive) and 66.8% (inactive).

On to `O=C(Nc1cccc(Cl)c1)c1cc2ccccc2cc1O`, for which the growth was 28.8% (inactive) and 13.9% (inactive).

For the molecule `CCOc1ccc2nc3cc(N)ccc3c(N)c2c1`, the growth is 91.7% (inactive) and 98.2% (inactive).

`COc1cc2c(Nc3ccc(Cl)c(Cl)c3F)ncnc2cc1OCC1C[C@@H]2CN(C)C[C@@H]2C1` (stereo not given in full): the growth is -95.8% (active) and -38% (active).

For `O=C(O)CN(CCN(CC(=O)O)CC(=O)O)CCN(CC(=O)O)CC(=O)O`, the growth was 17.1% (inactive) and 101% (inactive).

On to `CC1=C(/C=C/C(C)=C/C=C/C(C)=C/C=N/NC(=S)NC(=S)N/N=C/C=C(C)/C=C/C=C(C)/C=C/C2=C(C)CCCC2(C)C)C(C)(C)CCC1`, for which the growth is -47.1% (active) and -61.9% (active).

Regarding `Cn1c(=O)n(-c2ccc(C(C)(C)C#N)cc2)c2c3cc(-c4cnc5ccccc5c4)ccc3ncc21`, the growth is 2.94% (active) and 5.92% (active).

For `Oc1ccccc1/C=N\NC(=S)N/N=C/c1ccccc1O`, the growth is 56.3% (inactive) and 44.2% (inactive).

Take `Cc1cc(O)c(C(C)C)cc1N`: the growth was 117% (inactive) and 98.9% (inactive).

On to `CNC(=O)c1ccc(C)c(-n2c(C)cc(OCc3ccc(F)cc3F)c(Br)c2=O)c1`, for which the growth is 85.4% (inactive) and 99.4% (inactive).

As to `CC(C)Cc1ccc(C(C)C(=O)NCc2ccc(Cn3c(=O)sn(CCCI)c3=O)cc2)cc1` (stereo not given), the growth was 93% (inactive) and -72.6% (active).

For the molecule `S=C1SCN(Cc2ccccc2)CN1Cc1ccccc1`, the growth was 85.5% (inactive).

Regarding `CC(C)Oc1ccc2cc(-c3nn(CC4CCNCC4)c4ncnc(N)c34)ccc2c1`, the growth is 92.1% (inactive) and -86.6% (active).

Turning to `COc1ccc2nc(Cl)cc(C)c2c1`, the growth was 93.6% (inactive) and 96.1% (inactive).

For `CC(C(=O)O)n1cc(C#N)c(=O)[nH]c1=O` (stereo not given), the growth was 94.8% (inactive) and 106% (inactive).

Consider `O=C(CCl)c1ccc2c(c1)Nc1ccccc1S2`, for which the growth is 100% (inactive) and 88.9% (inactive).

For the molecule `Cc1ccc2nc3c(nc2c1)-c1cccc2cccc-3c12`, the growth was 103% (inactive).

As for `Cn1cc(-c2cc3c(Nc4ccc(CC(=O)Nc5cc(C(C)(C)C)on5)cc4)ncnc3[nH]2)cn1`, the growth was -42.3% (active) and -0.328% (active).

Turning to `N#CCCOc1ccccc1`, the growth is 96.4% (inactive).

For the molecule `CC1=C(/C=C/C(C)=C/C=C/C(C)=C/C(=O)Nc2ccc(O)cc2)C(C)(C)CCC1`, the growth was 31.7% (inactive).

Take `CN1CCN(C2CCN(C(=O)Nc3cc(Oc4ccc(NC(=O)C5(C(=O)Nc6ccc(F)cc6)CC5)c(F)c4)ccn3)CC2)CC1`: the growth is -93% (active) and 85.8% (inactive).

Take `Cc1ccc(-c2noc(CC(=O)c3ccc([N+](=O)[O-])cc3)n2)cc1`: the growth was 98.1% (inactive).

`COc1ccc(NC(=S)Nc2ccccn2)cc1`: the growth is 98.7% (inactive).

With `O=C(N/N=C/c1ccc2c(c1)OCO2)c1ccncc1`, the growth was 108% (inactive) and 112% (inactive).

In the case of `O=[N+]([O-])c1ccc(/C=N\NC(=S)Nc2ccc(F)cc2)cc1`, the growth was 109% (inactive) and 101% (inactive).

For the molecule `CC(=O)NC(Cc1ccccc1)C(=O)Oc1ccc2ccccc2c1` (stereo not given), the growth is 119% (inactive) and 107% (inactive).

Take `CCN(CC)CCC(CNc1c2ccc([N+](=O)[O-])cc2nc2cc(OC)c(OC)cc12)c1ccccc1` (stereo not given): the growth is -92.2% (active) and -97.3% (active).

Consider `CN(C)CCCN1c2ccccc2Sc2ccc(Cl)cc21`, for which the growth was 21.3% (inactive) and 129% (inactive) and 55.5% (inactive).

For the molecule `c1ccc2c(CC3=NCCN3)cccc2c1`, the growth is 101% (inactive) and 106% (inactive).

`COc1cc(C(=O)N/N=C/c2ccc(N(C)C)cc2)cc(OC)c1OC`: the growth is -11.9% (active).

The experiment is the same for the next values; noted with them: 30 µM.
In the case of `CNC(=O)c1cc(Oc2ccc(CC(=O)Nc3cc(C(C)(C)C)nn3C)cc2)ccn1`, the growth is 67.9% (inactive).
